# Pf growth 48h: P. falciparum growth inhibition at 48 hours (one generation). P. falciparum luciferase growth in erythrocytes, 48 h. Potency, µM (highest dose often 28.7 µM), inactives show top-dose activity change, negative = inhibition, usual class: inhibitors. 310,000 compounds, 5.9% hits; also: potency is read from the fitted curve at half-maximal effect; % is scaled to controls: 0 for no effect and ±100 for the full control effect
#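 In quantitative HTS format, infected erythrocytes bearing luciferase-reporter parasites were treated for a single generation at 37 C. Luminescence after adding detection reagent served as the growth measure.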
# Pf growth 96h: P. falciparum growth inhibition at 96 hours; Potency, µM (titrated, usually from 28.7 µM), inactives show at the top dose activity change, negative = inhibition, actives largely listed as inhibitors; AID 504834; 320,000 compounds, 6.9% hits; P. falciparum luciferase reporter growth, 96 h; also: potency is read from the fitted curve at half-maximal effect; % is scaled to controls: 0 for no effect and ±100 for the full control effect
#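 P. falciparum expressing integrated firefly luciferase, in erythrocytes at 2% hematocrit, 0.05% parasitemia, incubated with compounds 96 h at 37 C, 5% CO2. Growth inhibition read as loss of luminescence; two-generation exposure targets delayed-death apicoplast inhibitors.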
# Shiga inhibitor: Shiga toxin inhibition | 290,000 compounds, 9.2% hits | Vero cells, Shiga toxin protein synthesis inhibition reporter | AID 2315 | inhibition, % at 38.7 µM; in the data active = inhibition mostly above about 28%, no sharp cut-off; inactive = mostly below about 43%; also: 0% is about no effect
# Cycloheximide cs: counter-screen for Shiga toxin inhibitors: cycloheximide protein synthesis inhibition. cell reporter, cycloheximide protein synthesis inhibition counterscreen. max response, %. 300,000 compounds, 12% hits; in the data active = max response mostly above about 13%, no sharp cut-off; inactive = mostly below about 14%; also: read at 38.3 µM for the half of the compounds with a filed dose; 0% is about no effect
# * marks the source's active call; other numbers are inactive results; ? = inconclusive; · = no result given; [ ] = another dose, or the depositor's remark. This is a sample that favours compounds with a hit; in the whole collection about 21% have one here. Unless noted, calls follow the shape of the dose curve; as a rule, active = well fitted inhibition curve with a large enough effect; inconclusive = small, poorly fitted or top-dose-only effect, or another doubt; inactive = no such curve, though single readings can be large or run the other way.
SMILES,Pf growth 48h,Pf growth 96h,Shiga inhibitor,Cycloheximide cs
O=C(Nc1ccccc1F)c1ccc(CSc2ccccc2)o1,34%,0%,63*,54*
Cc1ccccc1NC(=O)N1CCc2ccccc2C1,24%,13%,38,27
C=CCN1C(=O)c2ccc(C(=O)N(CC)CC(=O)Nc3ccc(OC)cc3)cc2C1=O,?,8%,·,·
c1ccc(COn2nnc3ccccc32)c(COn2nnc3ccccc32)c1,?,·,-6,0
COc1ccc(OC(=O)c2cccc([N+](=O)[O-])c2)c(C(=O)/C=C/c2cccs2)c1,·,·,17,19*
O=C(NCCS(=O)(=O)N1CCN(c2ccc(F)cc2)CC1)c1ccco1,-27%,2%,·,·
COc1ccc(N/C(=C(/C(Cl)=C(Cl)Cl)[N+](=O)[O-])n2nnc3ccccc32)cc1OC,·,15µM*,2,4
CCC(C)(C)NC(=O)C(c1ccncc1)N(Cc1ccc(C)cc1)C(=O)c1csnn1 (stereo not drawn),-30%,4.7µM*,11,-3
Cc1ccc(NC(=O)NN2CCN(C)CC2)cc1C,2%,-25%,-8,10
COc1ccc(-c2cc(C(=O)N3CCN(c4ncccn4)CC3)c3ccccc3n2)cc1OC,?,-39%,·,·
CN(c1ccccc1C(=O)Nc1ccccc1-c1ccccc1)S(C)(=O)=O,1%,14%,-8,-4
Cc1ccc(Cn2cc(S(=O)(=O)c3ccc(C(C)C)cc3)c(=O)c3cc4c(cc32)OCO4)cc1,9.3µM*,3.3µM*,-6,7
Cc1ccc(NC(=O)c2cc(C)n(-c3ccccc3)c2C)cc1,-74%,-99%,25,26*
COc1ccccc1NC(=O)Cn1cnc2c(nnn2-c2ccc(C)cc2)c1=O,-35%,18%,-5,-2
NS(=O)(=O)c1ccc(N2C(=O)C(=O)/C(=C(/O)c3ccccc3)C2c2ccc(Cl)cc2)cc1 (stereo not drawn),-9%,-6%,25,11*
Cc1ccccc1NC(=O)Cc1nc(COC(=O)CSc2ccccc2)cs1,5%,11%,15,-3
COc1ccc(Cl)cc1NC(=O)NN1CCN(C)CC1,?,?,-18,-1
COc1ccc(S(=O)(=O)N2CC(O)CC2C(=O)OCC(=O)Nc2ccc(Cl)cn2)cc1 (stereo not drawn),7%,1.5µM*,-6,-1
O=c1c2ccccc2nc2ccc(NCc3cccs3)nn12,366%,?,59*,54*
CCc1[nH]nc(C(=O)N2CCCC(Nc3ccc(C(C)C)cc3)C2)c1C (stereo not drawn),31%,13%,-14,-3
Cc1ccc(S(=O)(=O)Cc2ccc(C(=O)N3CCN(Cc4ccccc4)CC3)o2)cc1,?,-14%,-10,-2
COc1ccc(CN(C)C(=O)c2ccc(OCC(=O)N3CCOCC3)c(OC)c2)cc1,-1%,?,·,·
Clc1ccc(-n2ncc3c(NCc4ccco4)ncnc32)cc1,13%,27%,-10,2
O=C(Nc1ccc(S(=O)(=O)NCCc2ccccc2)cc1)c1ccco1,4%,·,18,10
CC(=O)c1ccc(-n2nncc2C(C)(C)C)cc1,35%,-27%,-11,-1
SMILES,Pf growth 48h,Pf growth 96h,Shiga inhibitor,Cycloheximide cs
N#Cc1c(NC(=O)CSc2ncc(-c3ccccc3)n2CC2CCCO2)sc2c1CCCC2 (stereo not drawn),?,1%,-19,-1
CON(C)C(=O)Nc1ccc(Br)c(Cl)c1,·,·,54*,27*
Cc1ccc(C(=O)OC(C)CN2CCN(C)CC2)cc1 (stereo not drawn),9%,-2%,48*,17*
COCCCNC(=O)Cn1ncc2c(=O)oc3ccccc3c21,-2%,25%,-3,14
O=C(N/N=C/c1ccccc1OC(F)F)c1cc(-c2ccncc2)nc2ccccc12,?,?,-8,-3
Brc1c(CSc2nc3ccccc3o2)nc2ncccn12,-25%,?,58,40*
c1ccc2c(c1)Nc1nccnc1S2,67%,84%,128*,28*
O=C(Cn1nnc(-c2ccc(F)cc2)n1)OCC(=O)c1ccccc1,21%,65%,11,-1
CCOC(=O)CC(=O)NC(C)(C)CCCCC(C)(C)NC(=O)CC(=O)OCC,13%,0%,-2,-2
Cc1ccc2oc(-c3ccc(NC(=O)c4cccnc4)cc3)nc2c1,-85%,56%,62*,70*
COc1cccc(NC(=O)c2cccc(S(=O)(=O)N3CCN(Cc4ccccc4)CC3)c2)c1,?,7.4µM*,·,·
COc1ccc(NC(=O)C2Cc3cccc(OC)c3O/C2=N\O)cc1 (stereo not drawn),-15%,0%,2,-2
Cc1ccc([N+](=O)[O-])c(OCC(=O)OCC(=O)c2ccccc2)c1,11%,0.93µM*,-9,-2
CC(C)(C)NC[C@@H](O)COc1cccc2c1CCCC2=O,-2%,23%,·,·
O=[N+]([O-])c1ccc2c(c1)C(N1CCOCC1)/C(=C/COc1ccc3ccccc3c1Br)O2 (stereo not drawn),6.6µM*,?,-6,12
COc1ccc(N2C3=C(C(=O)CC(C)(C)C3)C(c3cnn(C)c3)C3=C2CC(C)(C)CC3=O)cc1,7.4µM*,4.1µM*,-6,-2
CS(=O)(=O)Nc1ccc(C(=O)N2CC(=O)Nc3ccccc32)cc1,8%,?,-3,-2
CCOc1ccc(C(=O)C(C)OC(=O)Cn2c(C)csc2=O)cc1 (stereo not drawn),-3%,0%,·,·
Cc1ccc(C)c(/C=N/Nc2ccccn2)c1,12%,15%,53*,20*
N#Cc1ccc(CN2C=NS(=O)(=O)c3ccccc32)cc1,7%,4%,-9,-2
COc1cc(OC)c2c(-c3ccccc3)cc(=O)oc2c1C(CCN1CCOCC1)c1ccc2c(c1)OCO2 (stereo not drawn),·,·,-2,19
CC(C)(C)NC(=S)Nc1ccc(Br)cc1,12%,12%,58*,32*
COc1cccc(C(=O)NCC2CCCN2S(=O)(=O)c2ccccc2)c1 (stereo not drawn),?,12µM*,·,·
O=c1c2cnn(-c3ccccc3)c2nc(-c2ccco2)n1-c1ccccc1,10µM*,10µM*,12,-1
COc1ccccc1-c1cc(C(=O)N/N=C/c2ccoc2)c2ccccc2n1,9.3µM*,0%,-8,9
SMILES,Pf growth 48h,Pf growth 96h,Shiga inhibitor,Cycloheximide cs
Cc1[nH]c2ccc(C(=O)OCC(=O)Nc3cccc(S(N)(=O)=O)c3)cc2c1C,30%,13%,·,·
Cc1ccc2cc(CN(Cc3ccc(F)cc3)Cc3nnnn3C3CCCC3)c(=O)[nH]c2c1,3.7µM*,51%,15,12*
Cc1nc(-c2ccccc2)sc1-c1nc(-c2ccncc2)ncc1S(=O)(=O)c1ccccc1,?,1.7µM*,-11,13
COc1ccc(OCC(O)CNC2CCCC2)cc1 (stereo not drawn),4%,-27%,10,-1
Cc1ccsc1C(=O)N/N=C/C=C/c1ccccc1[N+](=O)[O-],·,89%,117*,30*
Clc1ccc(N/N=C/c2cccnc2)cc1,-15%,?,30*,20
CSCC[C@H](NC(=O)[C@H](CC(C)C)NC(=O)[C@@H]1CCCN1C(=O)[C@H](Cc1ccccc1)NC(=O)[C@H](Cc1ccccc1)NC(=O)[C@@H]1CCC(=O)N1)C(N)=O,·,·,-4,-2

# Source: PubChem
